# According to publication PMC7819943, “Rice protein-binding microarrays: a tool to detect cis-acting elements near promoter regions in rice”:
# Whole data set: some 68,000 sequences, median “fluorescence intensity (a.u.)” near 9,100, cut for the highest 2% near 16,000. For the sample, the highest values were picked, then their nearest neighbours and some sequences at random.
# Molecular target: OsWRKY34 (Oryza sativa, UniProt Q0JBA9 1-250)
# Test: protein-binding microarray (RPBM); PBS, 2% BSA, 51.3 ng/ul salmon testes DNA, 50 uM zinc acetate, 200 nM TF, 25 C, 1 h; high values mean tight binding
# Settings: protein: recombinant; tags: N-terminal polyhistidine and DsRed monomer fusion (pET32a); label: CyDye5-dUTP incorporated in the synthesized complementary strand; 3' TTTTT single-stranded linker to array surface; dsDNA, one strand shown
# In short: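 Using Ni–NTA, transcription factors fused N-terminally to polyhistidine and DsRed were purified after expression in E. coli BL21-CodonPlus. These were incubated at 200 nM with a blocked, double-stranded custom Agilent array for 1 h at 25 °C in a buffer containing 50 µM zinc acetate, and the array was washed. The binding signal is per-feature fluorescence intensity (arbitrary units) on an Axon 4000B scanner.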
# OsWRKY34, sequence (Q0JBA9 entry or part of it): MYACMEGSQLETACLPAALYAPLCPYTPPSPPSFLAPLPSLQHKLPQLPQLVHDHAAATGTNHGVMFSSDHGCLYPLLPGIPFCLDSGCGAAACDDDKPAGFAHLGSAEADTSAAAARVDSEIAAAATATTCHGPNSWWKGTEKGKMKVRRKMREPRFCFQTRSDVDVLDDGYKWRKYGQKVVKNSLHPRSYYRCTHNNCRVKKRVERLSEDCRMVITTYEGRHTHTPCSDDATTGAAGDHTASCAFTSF
row,Sequence,binding signal
1,TGTTTATTTTTTTCGTTAAATTTGATTGTTTCCATTTGCACGGAGTCACCTAGTGCAG,9770 fluorescence intensity (a.u.)
2,TTATAAGATGTTTTGACTTTGGTCAAAGTCAAACTATTTCCGGAGTCACCTAGTGCAG,16600 fluorescence intensity (a.u.)
3,ATTTTGATTTTTGCAATCACCACCCCGCGCGGCGCAAACACGGAGTCACCTAGTGCAG,8880 fluorescence intensity (a.u.)
4,CTTCTTTCTCAATATGTGATTTTCTTTCCTTAATCTCGTTCGGAGTCACCTAGTGCAG,8680 fluorescence intensity (a.u.)
5,TGAGGGCTGCTGTGCTATTCTTCCTGGACATCTCTGGGTCCGGAGTCACCTAGTGCAG,8650 fluorescence intensity (a.u.)
6,CTTCTGCTGCTTCTCTCTCTCTCTCTGTGTCTAGTCTACCCGGAGTCACCTAGTGCAG,9420 fluorescence intensity (a.u.)
7,GGCACCGGCGGAGGGGCGCGGGAGGGGAGGCGGCGGCGAGCGGAGTCACCTAGTGCAG,15600 fluorescence intensity (a.u.)
8,AATTTGGTGGGGTCGGGGTGGGTGCTTTAACTGGGGAGATCGGAGTCACCTAGTGCAG,24500 fluorescence intensity (a.u.)
9,CTCTCTCCAATCTCCATCTCTCTGTCTGATTTGTAATCTTCGGAGTCACCTAGTGCAG,16500 fluorescence intensity (a.u.)
10,AACTTTTTGATATACGCTCGATCATTCATCTTATTGAATACGGAGTCACCTAGTGCAG,8030 fluorescence intensity (a.u.)
11,GGGAGGGAGAGGAGGCGGAGGAGGAGGAGGTGGAGGAGTACGGAGTCACCTAGTGCAG,8610 fluorescence intensity (a.u.)
12,CTCGAACCACTGACCATCCCGTCCACACTGCACCGCGCTACGGAGTCACCTAGTGCAG,8260 fluorescence intensity (a.u.)
13,TTCCTTTTTTTATGCAACTTTGACAAGCCTAATAGATATACGGAGTCACCTAGTGCAG,8500 fluorescence intensity (a.u.)
14,ATAGGTAGATTGTTGGTGATGCTCTAAGGGTGGGTTTTGACGGAGTCACCTAGTGCAG,13400 fluorescence intensity (a.u.)
15,TTCTTGGTTTTGAGTTCTCTTCTCGGTTTTCTCTTTAGCGCGGAGTCACCTAGTGCAG,9000 fluorescence intensity (a.u.)
16,GGAGCATGTTCAACCATTCATTGTTTTCTCTATTGCATAACGGAGTCACCTAGTGCAG,8070 fluorescence intensity (a.u.)
17,GGGTACAGGGGTGGGGACTTGGGTGTGTTGTGGTGGTTACCGGAGTCACCTAGTGCAG,12400 fluorescence intensity (a.u.)
18,AGGATCTTTATACACATAGCTACCACAATGGCTACAATTACGGAGTCACCTAGTGCAG,8130 fluorescence intensity (a.u.)
19,AAGATCTCCCAGGCCTCGTGTTTTACGTCAACTGGTTGTACGGAGTCACCTAGTGCAG,8270 fluorescence intensity (a.u.)
20,TTGATTTTTTGTTGCAAAAGAATATTTTAATTCACTGCAACGGAGTCACCTAGTGCAG,24300 fluorescence intensity (a.u.)
21,GAGCACATACTTTGGTCATTAATGGTGATTATAATGATATCGGAGTCACCTAGTGCAG,8820 fluorescence intensity (a.u.)
22,GTTTTACTAGTGAATTTTCTTTTCTTTGCTTCGTTTAATGCGGAGTCACCTAGTGCAG,8930 fluorescence intensity (a.u.)
23,ACAGCTTAAAATTTCCTCCTCCGCCCAAAAACCCTCTCGACGGAGTCACCTAGTGCAG,24300 fluorescence intensity (a.u.)

row,Sequence,binding signal
1,GGGTTGGTGGGCCTGATGGGCTTGGTTTTAGGGTTTCGTGCGGAGTCACCTAGTGCAG,9510 fluorescence intensity (a.u.)
2,TCGAGGAGTGGATGGACGGATGGGTGGGTCATCACTGGTCCGGAGTCACCTAGTGCAG,8840 fluorescence intensity (a.u.)
3,GTCCGCTGCTTTTCTCCCTTGTCGGTTATTTTACCTCTTCCGGAGTCACCTAGTGCAG,18900 fluorescence intensity (a.u.)
4,ATACATATTTTTTTCTCTATTTCTGCCCAACATGTTTTTCCGGAGTCACCTAGTGCAG,8950 fluorescence intensity (a.u.)
5,CCCGCGTCTCGGCCCTCTCCGTCCTCGTTGCTTCCGACGCCGGAGTCACCTAGTGCAG,8780 fluorescence intensity (a.u.)
6,CTCGCCGCCGGCCTCCTCCACCACCACCGACGACTCCGACCGGAGTCACCTAGTGCAG,8430 fluorescence intensity (a.u.)
7,CTCCGTCACTCAGATTTAATACATGACTCTCTATTATTCCCGGAGTCACCTAGTGCAG,9060 fluorescence intensity (a.u.)
8,TTTCGAAATGTTTGACACTGTTGACTTTTTAGCACATGTTCGGAGTCACCTAGTGCAG,14200 fluorescence intensity (a.u.)
9,TTTCATTGTTTCCGCAGACACGCTTTTCAAACTACTAAACCGGAGTCACCTAGTGCAG,8080 fluorescence intensity (a.u.)
10,TTTTGCGCGGATGGCCCTTTACTTTTCCCCTCTTGTCCTCCGGAGTCACCTAGTGCAG,10400 fluorescence intensity (a.u.)
11,TTTAGCTTAACTTATTACGATTATGGCTGTGTTTAGTTTCCGGAGTCACCTAGTGCAG,9160 fluorescence intensity (a.u.)
12,TCCATTTCCCGCCGCCTCCCCTCTCGCGATCCATATCCATCGGAGTCACCTAGTGCAG,8050 fluorescence intensity (a.u.)
13,ATTATTTTTGGTTGTTCTATTTATTTTCTTAAAATAATTCCGGAGTCACCTAGTGCAG,11300 fluorescence intensity (a.u.)
14,TCTGTCCCTCAATCCCGCGACGCCGCCGCCGTTCTGCTCCCGGAGTCACCTAGTGCAG,10000 fluorescence intensity (a.u.)
15,GATTATTTGCTTTACGGTTTTTTAAAAAAATTTCTTCATACGGAGTCACCTAGTGCAG,9590 fluorescence intensity (a.u.)
16,AAACCAACCCCACCCAACCCACGCGAGAACCGTGGACCACCGGAGTCACCTAGTGCAG,9500 fluorescence intensity (a.u.)
17,CGAGGAGCGGGGTGGGGTCGGAGGCGGGGAGGGAGGACGCCGGAGTCACCTAGTGCAG,16100 fluorescence intensity (a.u.)
18,TTACTTGTACTGTTTGACTATTCGTCTTATTCCAAAAAAACGGAGTCACCTAGTGCAG,8820 fluorescence intensity (a.u.)
19,TTAATAGATGACGCCGTTGATTTTTTCTCACATGTTTGACCGGAGTCACCTAGTGCAG,11600 fluorescence intensity (a.u.)
20,TACCTCTCTTCTCTTCTCCAATCTCTATCTATGTCTTCTTCGGAGTCACCTAGTGCAG,8640 fluorescence intensity (a.u.)
21,CACTCTGCAGCTCTGCTCGTTTTGCACACGGGTGACTCGTCGGAGTCACCTAGTGCAG,9700 fluorescence intensity (a.u.)
22,GATGTTGTTTCCTTTCTTTGGTGGTTTGGTTTGGTTGGGTCGGAGTCACCTAGTGCAG,29300 fluorescence intensity (a.u.)
23,GCCTTGTCTATTGCCTCAGAAGTTGGTTACCCTGTTGTTGCGGAGTCACCTAGTGCAG,8150 fluorescence intensity (a.u.)
